Inconclusive results are not listed. Unmarked numbers belong to inactive results. The source made the active and inactive calls. Calls come from the whole dose curve; as a rule, active = well fitted inhibition curve with a large enough effect in the repeat runs; inconclusive = weak or mixed curves; inactive = no such curve, though single readings can be large or run the other way.
experiment: Comparison of Janus kinase inhibitors to block the type I interferon pathway in human skeletal muscle cells: JAK inhibition assay; conditions: IFN pathway HiBiT reporter; series mostly up to 45.9 µM; activity change, negative = inhibition: at the top concentration
Excerpt: Assay Submitter: Travis B. Kinder Ph.D.
National Center for Advancing Translational Sciences (NCATS)
The family of Janus kinases (JAK1, JAK2, JAK3, TYK2) mediate signal transduction from cytokine receptors through phosphorylation and activation of intracellular signaling pathways and transcription factors. Small molecule antagonists of JAKs (jakinibs) have been developed with varying selectivity for the use in malignancies and immune regulation. […] We have assayed a library of 48 jakinibs for their ability to inhibit the JAK1/TYK2-dependent type I interferon (IFN) - major histocompatibility complex (MHC) class I pathway in human skeletal muscle cells genome-engineered to fuse a pro-luminescent HiBiT peptide to endogenous MHC class I.
The assay utilized CRISPR/Cas9 genome-engineered immortalized human myoblasts, C25cl48, where a pro-luminescent reporter HiBit was fused to the C-terminus of endogenous MHC class I allele HLA-B*08:01 (HLA-B HiBit myoblasts) (Kinder et al., 2020). HiBit is an 11 amino acid fragment of NanoLuc luminescent reporter (Promega Corporation), and when complexed to the larger LgBit fragment, the reconstituted enzyme produces light in the presence of furimazine substrate. Briefly, HLA-B HiBit myoblasts were plated into 1536-well plates, treated with 4.0 ng/ml human IFN-beta and 48 jakinibs in an 11-point, 1:3 titration with a high final concentration of 46 uM. After 24 hrs of treatment, cells were assayed by Nano-Glo HiBiT Lytic Detection System (Promega) and luminescence measured by a ViewLux 1430 Ultra HTS (Perkin Elmer).
Kinder TB, Dranchak PK, Inglese J. High-Throughput Screening to Identify Inhibitors of the Type I Interferon-Major Histocompatibility Complex Class I Pathway in Skeletal Muscle. ACS Chem Biol. 2020 Jul 17;15(7):1974-1986. doi: 10.1021/acschembio.0c00343
PROTOCOL TABLE (as described by Inglese et al., 2007)
SEQUENCE No. (e.g., 1, 2, 3, etc.); PARAMETER (e.g., Cells, Incubation, Reagent, etc.); VALUE; DESCRIPTION
1a; Cells; 5 uL; Seed 250 cells/well with a Multidrop Combi (Thermo Scientific) into two Greiner 1536 well white/solid bottom, high base, TC plates (789173-F) in 5 ul/well of growth medium (GM) without dexamethasone into columns 1+2
1b; Cells; 5 uL; Seed 250 cells/well with a Multidrop Combi (Thermo Scientific) into two Greiner 1536 well white/solid bottom, high base, TC plates (789173-F) in 5 ul/well of GM without dexamethasone + 4 ng/ml IFN-beta into columns 3 - 48. Add metal lids with gas-exchange holes
2; Incubate; 30 min; Incubate at 37C, 5% CO2, 95% RH
3; Compounds; 23 nl; Transfer DMSO control and library compounds in DMSO with Pin Tool (Wako)
4; Incubate; 24 hrs; Incubate at 37C, 5% CO2, 95% RH
5; Dispense; 2.5 ul; Add HiBit lytic reagent with a BioRAPTR FRD (Beckman Coulter)
6; Incubate; 10 min; Incubate in the dark at ambient temperature for lysis
7; Detector; 5 sec; Measure luminescence with ViewLux 1430 Ultra HTS (Perkin Elmer). Settings: Exposure = 5 sec, Gain = High, Speed = Slow, Binning = 2X
NOTES (numbers refer to sequence above)
1; HLA-B HiBit myoblasts cultured in GM - 4:1 ratio DMEM Glutamax (Thermo Fisher, 10566) : M199 (Thermo Fisher, 11150), 10% FBS (Hyclone Standard), 1% Pen/Strep, 50 ug/ml fetuin, 10 ng/ml hEGF, 1 ng/ml bhFGF, 10 ug/ml insulin, 0.4 ug/ml dexamethasone (supplements from Promocell, C-39360). […] Recombinant human IFN-beta (Peprotech, 300-02BC) was reconstituted in water, diluted in GM, and aliquots stored at -80C until day of use.
3; Control plate contained DMSO in columns 1 and 4, digitonin (Sigma, D141) cytotoxicity control in DMSO at 20 mM in column 2, and ruxolitinib (Selleckchem, S1378) inhibitor control in DMSO 16-point, 1:2 titration, high concentration = 17 mM in column 3. Digitonin and ruxolitinib stocks were reconstituted at 20 and 50 mM in DMSO and aliquots stored at -20C. Forty-eight compounds were added in an 11-point, 1:3 titration with a high final concentration of 46 uM by Pintool (Wako) from one library plates and one DMSO control plate
[…]

SMILES | Potency | activity change, negative = inhibition
CN(C)c1ccc(Nc2nc(N)n(C(=O)c3c(F)cccc3F)n2)cc1 | 6.58 µM (active) | –
CCS(=O)(=O)N1CCN(c2ccc(Nc3ncc(C(N)=O)c(NC4CC4)n3)cc2)CC1 | 0.93 µM (active) | –
O=C(Nc1ccnc(NC(=O)C2CC2)c1)c1c(Cl)cccc1Cl | 4.48 µM (active) | –
CC(C)N(CCC(=O)c1ccc2ccccc2c1)Cc1ccccc1 | 14.2 µM (active) | –
Fc1cc(-c2cccc3ncc(-c4cnn(C5CCNCC5)c4)nc23)cc(F)c1CN1CCOCC1 | 17.9 µM (active) | –
CCCS(=O)(=O)NC1CC(N(C)c2ncnc3[nH]ccc23)C1 (centres undefined) | 3.7 µM (active) | –
Cn1cc(Nc2nccc(N3C[C@H]4CC[C@@H](C3)N4C(=O)[C@@H]3CC3(F)F)n2)cn1 | 3.56 µM (active) | –
[2H]C([2H])([2H])NC(=O)c1nnc(NC(=O)C2CC2)cc1Nc1cccc(-c2ncn(C)n2)c1OC | 0.0711 µM (active) | –
N#CC[C@H](C1CCCC1)n1cc(-c2ncnc3[nH]ccc23)cn1 | 0.861 µM (active) | –
CC[C@@](C)(Nc1ccnc(-c2c[nH]c3ncccc23)n1)C(=O)NCC(F)(F)F | 8.29 µM (active) | –
C[C@@]12O[C@@H](C[C@]1(O)CO)n1c3ccccc3c3c4c(c5c6ccccc6n2c5c31)CNC4=O | 0.415 µM (active) | –
Cc1cc(Nc2cc(NC(=O)c3c(Cl)cccc3Cl)ccn2)nc(N)n1 | 2.16 µM (active) | –
C=CC(=O)N1C[C@H](Nc2ncnc3[nH]ccc23)CC[C@@H]1C | – | -26.6%
N#CCNC(=O)c1ccc(-c2ccnc(Nc3ccc(N4CCOCC4)cc3)n2)cc1 | 4.48 µM (active) | –
C[C@@H]1CCN(C(=O)CC#N)C[C@@H]1N(C)c1ncnc2[nH]ccc12 | 2.16 µM (active) | –
O=C(Nc1nc2cccc(-c3ccc(CN4CCS(=O)(=O)CC4)cc3)n2n1)C1CC1 | 15.3 µM (active) | –
CC1(C)CN(C(=O)c2ccc(-c3cccc4nc(NC(=O)C5CC5)nn34)cc2)C1 | 7.67 µM (active) | –
CCS(=O)(=O)N1CC(CC#N)(n2cc(-c3ncnc4[nH]ccc34)cn2)C1 | 1.31 µM (active) | –
Cc1cc(Nc2nc(N[C@@H](C)c3ncc(F)cn3)ncc2Cl)n[nH]1 | 1.47 µM (active) | –
Cc1oncc1C(=O)Nc1ccc(C(F)(F)F)cc1 | 17.2 µM (active) | –

SMILES | Potency | activity change, negative = inhibition
CC(=O)Nc1cc(Oc2ccc3c(nc(Nc4ccc(F)cc4F)n3C)c2C)ccn1 | 0.37 µM (active) | –
CCC[C@H](NC(=O)/C(C#N)=C/c1cccc(Br)n1)c1ccccc1 | 7.39 µM (active) | –
Cc1cnc(Nc2ccc(N3CCN(C)CC3)cc2)nc1Nc1cccc(S(=O)(=O)NC(C)(C)C)c1 | 2.43 µM (active) | –
COc1nsc(NC(=O)N2C[C@H]3CC(N(C)c4ncnc5[nH]ccc45)C[C@H]3C2)n1 (some centres undefined) | 0.432 µM (active) | –
Cc1cnc(Nc2ccc(OCCN3CCCC3)cc2)nc1Nc1cccc(S(=O)(=O)NC(C)(C)C)c1 | 3.56 µM (active) | –
CNS(=O)(=O)CC1CCC(N(C)c2ncnc3[nH]ccc23)CC1 (centres undefined) | 4.66 µM (active) | –
N#C/C(=C\c1ccc(O)c(O)c1)C(=O)NCc1ccccc1 | – | -0.854%
NC(=O)c1nc(-c2c(F)cccc2Cl)oc1Nc1ccc(C(=O)N2CCOCC2)cc1 | 5.23 µM (active) | –
Cc1cc(Nc2cc(CN3CCOCC3)c3nc(C)c(Cc4ccc(Cl)cc4F)n3n2)n[nH]1 | 14.2 µM (active) | –
N#CCC1(n2cc(-c3ncnc4[nH]ccc34)cn2)CN(C2CCN(C(=O)c3ccnc(C(F)(F)F)c3F)CC2)C1 | 0.861 µM (active) | –
Cc1cnc(Nc2ccc(CN3CCOCC3)cc2)nc1Nc1cccc(S(=O)(=O)NC(C)(C)C)c1 | 5.43 µM (active) | –
CC[C@@H]1CN(C(=O)NCC(F)(F)F)C[C@@H]1c1cnc2cnc3[nH]ccc3n12 | 0.33 µM (active) | –
CN1CCN(c2cccc(Nc3nc4c(-c5ccc(S(C)(=O)=O)cc5)cccn4n3)c2)CC1 | 3.06 µM (active) | –
COc1cc2ncnc(Nc3ccc(O)cc3)c2cc1OC | – | -22.8%
CC(C)(C)c1nc2c3cc[nH]c(=O)c3c3cc(F)ccc3c2[nH]1 | 1.26 µM (active) | –
C1=C/COCc2cc(ccc2OCCN2CCCC2)Nc2nccc(n2)-c2cccc(c2)COC/1 | 2.16 µM (active) | –
Cc1cc(Nc2nc(N[C@@H](C)c3ccc(F)cc3)c(C#N)cc2F)n[nH]1 | 1.08 µM (active) | –
Cc1cnc(Nc2cccc(CN3CCOCC3)c2)nc1Nc1cccc(S(=O)(=O)NC(C)(C)C)c1 | 10 µM (active) | –
NC(=O)c1cnc2[nH]ccc2c1NC1C2CC3C[C@H]1CC(O)(C3)C2 (some centres undefined) | 1.72 µM (active) | –

— PubChem BioAssay AID1645849 (National Center for Advancing Translational Sciences (NCATS), 2021)
